Screen size: about 320,000 compounds; about 2,100 (0.66%) were called active. Another 53% or so got no clear call; they are omitted. Calls come from the whole dose curve; as a rule, active = well fitted inhibition curve with a large enough effect in the signal ratio, with a control signal flat (not every such curve was filed as active); inconclusive = small, poorly fitted or top-dose-only effect, or effect the other way, or a change in a side signal; inactive = flat fitted curve, though single readings scatter; the % refers to the signal ratio. The list comes from a sample in which actives are over-represented; it also holds similar structures and randomly drawn compounds.

Here are results for 48 molecules from PubChem BioAssay AID2685 (National Center for Advancing Translational Sciences (NCATS), 2010).
Potency is the fitted concentration of half-maximal effect.

The test in a line: qHTS Assay for Lipid Storage Modulators in Drosophila S3 Cells.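 For cell number change: cells counted by Cell Tracker Red CMTPX staining in the red channel.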 For lipid storage change, negative = inhibition: % is set by controls: 0 for no effect and ±100 for the full control effect. The settings on record: BODIPY lipid droplet fluorescence, 18-24 h, cells fed with added oleic acid; cell number change: measured here: cell count max response; series mostly up to 46.1 µM; lipid storage change, negative = inhibition: at the top concentration. In a few lines:
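Drosophila S3 cells got compounds at several concentrations plus oleic acid (400 uM solution). Laser-scanning cytometry with 488 nm excitation read lipid droplets at 500-530 nm and cells at 575-640 nm. Percent activity was relative to 20 uM Triacsin C.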
A general note: qHTS replaces the single test concentration by a dilution series.
In the case of `CCC(C(=O)NCc1ccc(F)cc1)N(Cc1ccco1)C(=O)c1snc(C(N)=O)c1N` (configuration not stated), the outcome was inactive and the cell number change stood at -6.14%.
On to `CC1(C)C2CCC1(CS(=O)(=O)Nc1ccccc1)C(=O)C2` (configuration not stated), for which the “lipid storage change, negative = inhibition” value is -21.6% (inactive) and the cell number change worked out at -22.6%.
`CCOc1ccccc1CN1CCNC(=O)C1CC(=O)NCCCn1cccn1` (configuration not stated): the call was inactive and the cell number change was determined as -11.6%.
As for `O=C(c1ccc(F)cc1)N1CCN(S(=O)(=O)c2ccc(Br)cc2)CC1`, the outcome was inactive.
`COc1ccc(NC(=O)Cn2ccc3c(OC)cccc3c2=O)cc1`: the “lipid storage change, negative = inhibition” value is 0.623% (inactive) and the cell number change was found to be 0.407%.
With `Cc1ccc2sc(NC(=O)CN3C(=O)c4ccccc4C3=O)nc2c1C`, the “lipid storage change, negative = inhibition” value is 19.1% (inactive) and the cell number change is -0.832%.
For `O=C(NCCc1cnn(-c2ccccc2)c1)c1cc(COc2c(F)cccc2F)on1`, in that order: 15.2% (inactive) and 0.269%.
Take `O=C(CN1C(=O)C(=O)N(C2CCCC2)C1=O)NCCc1ccc(Cl)cc1Cl`: the Potency is 4.11 µM (active) and the cell number change is -0.378%.
With `CN(C)S(=O)(=O)c1ccc(NC(=O)C2CC(=O)N(Cc3ccccc3)C2)cc1` (configuration not stated), the “lipid storage change, negative = inhibition” value is 0.189% (inactive) and the cell number change was -10.9%.
As for `NC(=O)c1ccc(Oc2ccc(-c3nnco3)cc2)c([N+](=O)[O-])c1`, the result was inactive and the cell number change was found to be 16.7%.
On to `O=C1Nc2ccc(Br)cc2C1(O)Cc1ccncc1` (configuration not stated), for which the “lipid storage change, negative = inhibition” value is 14.5% (inactive) and the cell number change was found to be 16.8%.
As to `N#C/C(=C\c1cccs1)C(=O)NCc1ccccc1`, the “lipid storage change, negative = inhibition” value was -2.68% (inactive) and the cell number change is -1.86%.
For the molecule `COc1ccccc1CNS(=O)(=O)c1c(C)[nH]c(C)c1C(=O)N1CCCC1`, the result was inactive.
In the case of `c1ccc2cc(OCc3nc4ccccc4[nH]3)ccc2c1`, the call was inactive and the cell number change came to -24.1%.
`CCOc1cc(-c2sc(Nc3ccccc3)n[n+]2-c2ccc(F)cc2)ccc1OC`: the “lipid storage change, negative = inhibition” value was -7.71% (inactive) and the cell number change was 8.68%.
Regarding `O=C(O)c1cccc(NC(=O)C2CC(=O)N(Cc3ccccc3)C2)c1` (configuration not stated), the Potency was 4.61 µM (active) and the cell number change was -0.647%.
`Cc1ccc(S(=O)(=O)N/N=C/c2ccc3nccnc3c2)cc1`: the “lipid storage change, negative = inhibition” value is 9.08% (inactive) and the cell number change is -5.68%.
For `COc1ccc(-n2ncc(C(C)NS(=O)(=O)c3ccc(C(C)=O)cc3)c2C)cc1` (configuration not stated), the molecule was called inactive and the cell number change worked out at -7.79%.
On to `CCOC(=O)C(=O)NC(C)CCc1ccccc1` (configuration not stated), for which the “lipid storage change, negative = inhibition” value was -6.25% (inactive) and the cell number change is -12.3%.
Turning to `CSc1ccc(S(=O)(=O)NC2CC2)cc1`, the “lipid storage change, negative = inhibition” value is 15.4% (inactive) and the cell number change is 1.23%.
For the molecule `O=C(CSC1=NCCS1)N1CCCCCC1`, the Potency was 4.61 µM (active) and the cell number change is 0.498%.
On to `Cc1cc(C)nc(SCC(=O)N/N=C/c2cccc([N+](=O)[O-])c2)n1`, for which the “lipid storage change, negative = inhibition” value was 5.85% (inactive) and the cell number change was 0.279%.
Regarding `COc1ccc(CCCC(=O)NC2CCCCC2)cc1`, the “lipid storage change, negative = inhibition” value is 18.2% (inactive) and the cell number change amounted to 0.276%.
Consider `CC1CCC2(CC1)NC(=O)N(CC(=O)Nc1ccc3c(c1)CCC3)C2=O` (configuration not stated), for which the “lipid storage change, negative = inhibition” value was 13% (inactive) and the cell number change was -0.637%.
As to `CCOc1ccc(Cc2c(Cl)nc(N)nc2Cl)cc1`, the molecule was called inactive.
As to `COc1ccc(/C=N/N=C2/NC(=O)CC(C(=O)O)S2)cc1` (configuration not stated), the result was inactive.
For `COC(=O)C(C(=O)OC)C(C[N+](=O)[O-])c1ccc(OC)cc1` (configuration not stated), the “lipid storage change, negative = inhibition” value is -0.0854% (inactive) and the cell number change was -3.46%.
On to `CC(=O)Nc1ccc(S(=O)(=O)Nc2nnc(CC(C)(C)C)s2)cc1`, for which the “lipid storage change, negative = inhibition” value was -22.2% (inactive) and the cell number change worked out at 0.722%.
Take `Cn1nnnc1SCCNCc1cc(Cl)ccc1OCc1ccccc1`: the Potency is 5.8 µM (active) and the cell number change was 3.31%.
Turning to `CC(=O)Nc1c(O)nc(SCC(=O)N2CCCCC2)[nH]c1=O`, the “lipid storage change, negative = inhibition” value is 14.1% (inactive) and the cell number change is -10.1%.
In the case of `CCCN(CC(=O)Nc1ccccc1OC)C(=O)C1CCCC1`, the Potency was 3.66 µM (active).
As for `CCCCN(c1ccccc1)S(=O)(=O)c1cccc2cccnc12`, the molecule was classed as inactive.
Take `CN1CCC(N(C)C(=O)c2ccc(Cl)c(S(=O)(=O)N3CCCCC3)c2)CC1`: the Potency is 14.6 µM (active) and the cell number change was -2.26%.
With `Cc1ccccc1S(=O)(=O)Cc1ccc(C(=O)NC2CCC(C)CC2)o1` (configuration not stated), the Potency is 18.4 µM (active) and the cell number change is -18.5%.
Regarding `Cc1ccc(Cn2c(CN3CCOCC3)nc3c2c(=O)n(C)c(=O)n3C)cc1`, the “lipid storage change, negative = inhibition” value is 2.04% (inactive) and the cell number change came to 6.6%.
Take `Cc1cccc2c(C(=O)O)c3c(nc12)CCCCC3`: the Potency is 18.4 µM (active) and the cell number change was -17%.
Consider `CCOC(=O)c1c(C)n(C)c2cc([N+](=O)[O-])c(O)c([N+](=O)[O-])c12`, for which the “lipid storage change, negative = inhibition” value was 10.2% (inactive) and the cell number change was 7.01%.
As for `CSc1nnc(C)c(=O)n1COC(=O)COc1ccc(Cl)cc1`, the “lipid storage change, negative = inhibition” value was 8.1% (inactive) and the cell number change was found to be 11.4%.
On to `OCCCNc1ncnc2oc(-c3ccccc3)c(-c3ccccc3)c12`, for which the “lipid storage change, negative = inhibition” value was -4.49% (inactive) and the cell number change was 13.3%.
For `CCCn1c(C)cc(C(=O)COc2ccc(C)nc2[N+](=O)[O-])c1C`, in that order: 5.96% (inactive) and 5.33%.
With `COc1ccc(C(=O)NCCNc2nc3ccc(C)cc3cc2C#N)cc1`, the Potency was 20.6 µM (active) and the cell number change came to -23.8%.
Turning to `O=C(COc1coc(CN2CCN(c3ccccc3)CC2)cc1=O)NCC1CCCO1` (configuration not stated), the outcome was “inactive [at 0.0737 µM]”.
On the same count and under the same terms, next, `Cc1ccc2nc(/C(C#N)=C/c3ccccc3C(=O)O)[nH]c2c1`: “inactive”.
For the molecule `CC(C)N1C(=O)S/C(=C/c2cccnc2)C1=O`, the “lipid storage change, negative = inhibition” value was -20.1% (inactive) and the cell number change is 16.4%.
For `O=C(NNc1nc2c(F)cccc2s1)C1COc2ccccc2O1` (configuration not stated), the molecule was classed as inactive.
For `COc1ccc(C2CC(c3cccs3)=NN2C(=O)c2ccccc2)cc1OC` (configuration not stated), the outcome was inactive and the cell number change is 0.175%.
As to `Cc1cc(Br)cc(C)c1NC(=O)c1ccc(C#N)cc1F`, the “lipid storage change, negative = inhibition” value was -22.4% (inactive) and the cell number change is 3.82%.
Take `COc1ccc(N2CCN(C(=O)CSc3nnc(C)c(=O)[nH]3)CC2)cc1`: the Potency was 29.1 µM (active) and the cell number change was 2.46%.
